TDP1 inh – TDP1 (human) enzyme inhibition. recombinant TDP1, AlphaScreen DNA substrate cleavage. Potency, µM (doses to about 130 µM), hits mostly inhibitors. actives 0.28% (n = 350,000). AID 485290; note: nearly all actives have a fitted effect of over 40% in size
Target sequence (Q9NUW8 whole entry, looked up): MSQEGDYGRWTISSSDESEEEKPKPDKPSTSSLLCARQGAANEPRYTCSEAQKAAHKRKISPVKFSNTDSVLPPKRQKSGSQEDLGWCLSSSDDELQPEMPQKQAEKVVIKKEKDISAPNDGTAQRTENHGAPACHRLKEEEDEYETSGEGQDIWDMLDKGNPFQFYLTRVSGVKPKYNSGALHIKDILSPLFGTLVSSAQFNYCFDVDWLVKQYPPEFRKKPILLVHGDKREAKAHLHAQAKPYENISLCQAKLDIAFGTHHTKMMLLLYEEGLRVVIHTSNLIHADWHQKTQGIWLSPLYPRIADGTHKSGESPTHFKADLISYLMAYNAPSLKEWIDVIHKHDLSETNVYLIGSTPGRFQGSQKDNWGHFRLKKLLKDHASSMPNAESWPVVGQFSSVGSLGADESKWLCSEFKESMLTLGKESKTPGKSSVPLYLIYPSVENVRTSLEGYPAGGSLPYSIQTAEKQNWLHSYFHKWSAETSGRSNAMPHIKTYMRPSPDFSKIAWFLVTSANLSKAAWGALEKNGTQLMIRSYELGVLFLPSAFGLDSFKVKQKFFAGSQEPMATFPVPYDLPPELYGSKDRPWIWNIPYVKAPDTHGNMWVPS
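Recombinant E. coli-expressed Tdp1 (1 nM) preincubated with compound 15 min at RT, then 5'-biotin/3'-phosphotyrosine-FITC DNA substrate (15 nM) added for 5 min. AlphaScreen beads (10 ug/ml) added, 10 min RT; tyrosine-FITC cleavage read as signal loss.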
IL-1B inflam inh – inflammasome signaling inhibition, IL-1 beta readout; THP-1 LPS/ATP IL-1B secretion, AlphaLISA, 16 h; stronger effect = lower value; activity change, % at 57.5 µM; actives 4.7% (n = 360,000); AID 743279; in the data active = activity change below about -50%; inconclusive = mostly about -30% to -49%
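THP-1 cells pretreated 1 hr with compounds (up to 57.5 uM final), then stimulated with LPS (250 ng/mL final) plus ATP (1.25 mM final); secreted IL-1B measured by AlphaLISA after 16 hr, decreased signal indicating inhibition.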
Six1-Eya2 inh – inhibitors of human Six1/Eya2 interaction | Q15475+O00167 | AlphaScreen GST-Six1/His-Eya2 binding, biochemical; stronger effect = lower value | activity change, % (test concentration not listed) | actives 0.56% (n = 360,000) | AID 651725; in the data active = activity change below about -65%; inconclusive = mostly about -30% to -63%
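Six1/Eya2 binding was read as AlphaScreen signal after compounds were pinned into GST-Six1 plus His-tagged Eya2 (5X stock 250/500 nM) in pH 8.0 Tris/NaCl/TCEP buffer, beads added, then incubated 1 h, 37 C, dark.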
CtBP-E1A blk – inhibitors of CtBP/E1A interaction. AlphaScreen GST-E1A/His-CtBP binding, 1536-well; stronger effect = lower value. activity change, % (no concentration beside the values). actives 0.49% (n = 340,000). AID 651724; in the data active = activity change below about -65%; inconclusive = mostly about -30% to -63%
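In 5 uL wells, 23 nL compound meets equimolar GST-E1A and His-CtBP (5X stock 125 nM each) for 2 h, 37 °C. Beads (5X, 50 ug/mL) then 1 h, 37 °C, dark.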
TDP1 cell noCPT – qHTS for Inhibitors of human tyrosyl-DNA phosphodiesterase 1 (TDP1): qHTS in cells in absence of CPT; actives 15% (n = 420,000); DT40 Tdp1-/- hTDP1 cells, no CPT, ATP luminescence, 48 h; Potency, µM (highest dose often 46.2 µM), usual class: inhibitors; AID 686978, 2013; note: nearly all actives have a fitted effect of over 55% in size
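No-CPT arm: Tdp1-/-;hTDP1 DT40 cells (400/well) plus compounds, incubated ≥48 hr at 37 °C. Readout CellTiter-Glo luminescence.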
DT40 TDP1 CPT – growth inhibition of DT40 Tdp1-/-;hTDP1 cells with camptothecin (screen for TDP1 inhibitors); AID 686979; Potency, µM (highest dose often 46.2 µM), actives largely listed as inhibitors; chicken DT40 Tdp1-/-;hTDP1 cells + 20 nM CPT, ATP luminescence, 48 h; actives 12% (n = 420,000); note: nearly all actives have a fitted effect of over 55% in size
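Cell growth measured by CellTiter-Glo luminescence after a minimum 48 h, 37 C compound exposure with 20 nM CPT in Tdp1-knockout DT40 cells stably expressing hTDP1, seeded 400/well; qHTS titration format.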
Hits are given with their value; 0 = inactive; ? = inconclusive; - = no result shown; ! = not confirmed by another sample; [ ] = another dose, or the depositor's remark. In the library only some 18% were active in any assay of this set; here they are far more common. Unless noted, calls come from the whole dose curve; as a rule, active = well fitted curve in the direction sought with a large enough effect; inconclusive = small, poorly fitted or top-dose-only effect, or another doubt; inactive = no such curve, though single readings can be large; an effect the other way counts as inactive or inconclusive.

SMILES	TDP1 inh	IL-1B inflam inh	Six1-Eya2 inh	CtBP-E1A blk	TDP1 cell noCPT	DT40 TDP1 CPT
C=CCn1c(N)cc(=O)nc1SCC(=O)Nc1ccc(C(=O)OC)cc1	0	0	0	0	0	0
CCOC(=O)/C(C(N)=NCC(C)C)=C(/O)c1ccccc1	0	-81	0	0	?	0
O=C(Nc1ccccc1-c1ccccc1)NC1CC2CCCC(C1)N2Cc1ccc(F)cc1 (configuration not stated)	0	-61	0	0	23µM	21µM
CN1CCCC1CCNC1C2CC3CC(C2)CC1C3 (configuration not stated)	0	0	0	0	16.4µM	8.2µM
N#C/C(N=Nc1ccccc1O)=N\Nc1ccccc1O	0	?	-70	-82	23µM	21µM
Cc1c(C(=O)N2CCC(C(N)=O)CC2)sc(N)c1C#N	0	0	0	0	0	0
CC1CCN(S(=O)(=O)c2ccc(NC(=O)C3CC3)cc2)CC1	0[0.0935 µM]	0	0	0	0	?
Cc1sc(NC(=O)/C=C/C(=O)O)c(C(N)=O)c1-c1ccc(C(C)(C)C)cc1	0	-91.3	0	0	?	23.1µM
COc1ccc2nc(-c3ccccn3)[nH]c2c1	0	0	0	0	0	0
CCOC(=O)c1cc(C)n(CC2CCC(C(=O)Nc3cccc(C)c3)CC2)c1C (configuration not stated)	0	-	-	-	?	18.4µM
COC(=O)CCNC(=O)c1ccc2nc(Cc3ccc(OC)cc3)oc2c1	-	0	0	0	0	0
O=S(=O)(c1cccc(C(F)(F)F)c1)N1CCN(c2nnnn2-c2ccccc2)CC1	0	0	0	0	0	0
COc1cccc(Nc2nc(C)nc3c2oc2ccccc23)c1	-	0	0	0	21µM	?
CC(=O)c1ccc2c(c1)N(Cc1ccc3ccccc3c1)C(=O)C(C)S2 (configuration not stated)	-	0	0	0	5.2µM	5.8µM
CC1=Nc2ccc(C)cc2N(Cc2ccccc2)C(=O)C1	0	0	0	0	?	0
CCOC(=O)c1c(CN2CCCCC2)oc2ccc(OC)cc12	0	0	0	0	23µM!	?
CC(=O)c1c(C)[nH]c(C(=O)CSc2nnc(-c3ccco3)n2Cc2ccccc2)c1C	0	0	0	0	16µM	23µM
Cc1cc2nc(SCCOC(=O)Nc3cccc(Cl)c3)nc(C)c2cc1C	0	0	0	0	0	0
COc1cccc(C(=O)Nc2ccccc2-c2nnc(-c3cccc(OC)c3)o2)c1	0	-	-	-	12µM	9.2µM
O=C(CSc1nc(N2CCCCC2)nc(N2CCCCC2)n1)c1ccccc1	0	0	0	0	?	?
C=CCNc1nc(-c2ccccn2)nnc1-c1ccccc1	0	0	-92.4	-91.8	?	?
Cc1ccc(S(=O)(=O)NNC(=O)c2ccccc2O)cc1	?	0	0	0	0	0
Cn1c(=S)c2[nH]c(SCCC(C)(C)C)nc2n(C)c1=O	-	0	0	0	1.03µM	1.46µM
CN(C)CCCN(C(=O)c1ccc2c(c1)OCCO2)c1nc2cc3c(cc2s1)OCO3	0	0	0	0	0	?
COc1ccc(C(=O)NNC(=O)c2ccccc2[N+](=O)[O-])cc1	0	0	0	0	0	0
SMILES	TDP1 inh	IL-1B inflam inh	Six1-Eya2 inh	CtBP-E1A blk	TDP1 cell noCPT	DT40 TDP1 CPT
O=C(c1cccc(C(F)(F)F)c1)N1CCN(c2cc(=O)[nH]nc2-c2ccccc2)CC1	0	0	0	0	0	0
Cc1ccc(-c2nn(-c3ccccc3)cc2CN(Cc2ccccc2)C(=O)c2ccco2)o1	0	?	?	0	?	?
COc1cccc(NC(=O)Cc2ccccc2)c1	0	0	0	0	0	0
O=C(Nc1cccnc1)c1cccc(S(=O)(=O)N2CCCCC2)c1	0	0	0	0	0	0
CCn1c(CSCc2ccc(F)cc2)nnc1SCC(=O)N1CCN(c2ccccc2)CC1	0	?	0	0	23µM	?
COc1cccc(OCCNCc2ccccc2)c1	-	0	0	0	18.4µM	?
Cc1ccc2c(c1)C(=O)CC(c1ccccc1)S2 (configuration not stated)	-	0	0	0	0	0
Cc1cc(N2CCN(c3cccc(C(F)(F)F)c3)CC2)n2nc(C)nc2n1	0	0	0	0	?	0
CCOC(=O)C1Nc2ccc(Br)cc2C2C=CCC12 (configuration not stated)	-	0	0	0	21µM	?
O=S(=O)(Cc1ccccc1)NCc1ccccn1	0	0	0	0	0	0
CCC(CC)c1nnc(NC(=O)c2ccco2)s1	0	0	0	0	0	0
NCCCC(=O)N1c2ccccc2Sc2ccc(Cl)cc21	-	?	0	0	23µM	?
COc1ccc(CCNCC(O)COc2c(C)cccc2C)cc1OC (configuration not stated)	-	-67.1	0	0	?	0
N#Cc1cc(C(=O)c2cc(Cl)ccc2O)cn(CC2CCCO2)c1=O (configuration not stated)	0	0	0	0	20.6µM	?
CCCCn1c(N)c(N(CC(C)C)C(=O)c2cccc(S(=O)(=O)N3CCCCCC3)c2)c(=O)[nH]c1=O	0	0	0	0	0	0
O=C(Nc1ccn(CCCNCc2cccc3ccccc23)c(=O)n1)OCc1ccccc1	-	-62	?	0	?	?
CCOC(=O)c1ccc2c(c1)nc(SCc1cn3ccsc3n1)n2CC	0	?	0	0	16µM	?
COc1ccc(S(=O)(=O)c2c(SC)nn(CC(=O)Nc3ccc(C)c(Cl)c3)c2N)cc1	0	-	-	-	26µM	26µM
C/C=C/C1=Cc2ccccc2C(C(C(=O)OC)C(=O)OC)N1C(=O)OC (configuration not stated)	0	-	-	-	-	-
O=C(O)c1ccc(N=Cc2c(O)ccc3ccccc23)cc1	-	0	0	0	0	0
CC(C)CC(NC(N)=O)C(=O)OCC(=O)Nc1ccc(OC(F)F)cc1 (configuration not stated)	0	0	0	0	?	23µM
COC(=O)c1cccc(S(=O)(=O)N(Cc2ccco2)Cc2cc3cc(OC)ccc3[nH]c2=O)c1	0	0	0	0	?	29µM

Assay outcomes deposited in PubChem BioAssay by National Center for Advancing Translational Sciences (NCATS).
